Cruzain Triton: cruzain (T. cruzi) inhibition with detergent. P25779. Potency, µM, without a hit: max response, negative = inhibition, hits mostly inhibitors. purified cruzain, Z-FR-AMC fluorescence, 0.01% Triton. AID 1478. 200,000 compounds, 0.43% hits;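 note: plate controls were neutral wells for no effect and buffer without enzyme for full effect; nearly all actives have a fitted effect of over 40% in size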
Target sequence (P25779 123-467 limits assumed): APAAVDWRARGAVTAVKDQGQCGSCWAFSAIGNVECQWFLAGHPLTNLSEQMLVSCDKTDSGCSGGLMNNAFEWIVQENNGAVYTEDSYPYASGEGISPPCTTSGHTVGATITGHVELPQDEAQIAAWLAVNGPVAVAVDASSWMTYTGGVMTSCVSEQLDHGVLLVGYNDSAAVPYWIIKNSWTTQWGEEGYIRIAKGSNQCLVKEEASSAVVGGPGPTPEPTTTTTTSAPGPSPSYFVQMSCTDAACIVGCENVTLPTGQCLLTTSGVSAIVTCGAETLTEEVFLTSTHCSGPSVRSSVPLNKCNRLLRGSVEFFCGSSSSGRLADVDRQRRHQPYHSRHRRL
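Compounds were screened in titration against cruzain (1.5 nM) with 0.01% Triton X-100 to counter colloidal aggregation. Activity was the AMC fluorescence increase over 60 s after adding 2 uM Z-FR-AMC at pH 5.5.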
Cruzain inh noDet: blocks cruzain activity in detergent-free assay; Potency, µM, without a hit: max response, negative = inhibition, usual class: inhibitors; P25779; 200,000 compounds, 2.3% hits; AID 1476; purified cruzain, Z-FR-AMC fluorescence, no detergent;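 note: plate controls were enzyme without inhibitor for no effect and buffer without enzyme for full effect; nearly all actives have a fitted effect of over 40% in size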
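Detergent-free condition (0.00005% Triton X-100) in acetate buffer pH 5.5 with DTT. 1.5 nM enzyme and compound were pre-mixed 15 min, then 2 uM Z-FR-AMC substrate added; reaction progress from fluorescence change between first and third reads (60 s).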
The depositor's hits bear a star; ? = inconclusive. The list is not random: actives were taken first. Their share in the collection is about 2.6%. Calls come from the whole dose curve; as a rule, active = well fitted curve in the direction sought with a large enough effect; inconclusive = small, poorly fitted or top-dose-only effect, or another doubt; inactive = no such curve, though single readings can be large; an effect the other way counts as inactive or inconclusive. Potency is the fitted concentration of half-maximal effect.

SMILES	Cruzain Triton	Cruzain inh noDet
O=C(CSc1oc(-c2ccc(F)cc2)nc1S(=O)(=O)c1ccc(Cl)cc1)c1ccccc1	-4.5%	31.6µM*
CCOc1ccc(OCc2ccc(C(=O)O)o2)cc1	0.0%	-3.5%
Cc1ccc(-c2nnc(Nc3ccc(Cl)c(Cl)c3)c3ccccc23)cc1S(=O)(=O)N(C)C	-2.8%	6.31µM*
COc1ccc(-c2c(C)cc3oc(=O)cc(-c4ccccc4)c3c2C)cc1	-1.9%	31.6µM*
COc1ccc(CNc2ncnc3ccc(-c4cccc(C#N)c4)cc23)c(OC)c1	-5.8%	4.4%
O=C(O)[C@H]1CCCC[C@@H]1C(=O)Nc1nc2ccccc2[nH]1	0.8%	4.4%
Cc1nc2cnc(Nc3ccccc3)nc2n(Cc2cccs2)c1=O	0.7%	0.9%
O=C(Nc1nc2ccc(Cl)cc2s1)c1ccc(N2CCCCC2)c([N+](=O)[O-])c1	-3.3%	5.01µM*
Fc1ccccc1Nc1nc2ccccc2n2nnnc12	-0.4%	25.1µM*
O=C(CSc1oc(-c2ccco2)nc1S(=O)(=O)c1ccc(Cl)cc1)c1ccc(Cl)cc1	-6.4%	25.1µM*
CCN(CC)c1ccc(/C=N/NC(=O)c2cccc(S(=O)(=O)Nc3ccccc3OC)c2)c(O)c1	-3.8%	20µM*
O=C(Cc1nnc(NC(=O)Nc2ccccc2)s1)NCc1ccccc1	-2.1%	-75.2%
O=C(O)CC(NS(=O)(=O)c1ccc(Br)s1)c1ccccc1 (stereo not given)	-2.3%	2.7%
Cc1noc(C)c1-c1nc(Nc2ccc(F)cc2)c2ccccc2n1	-0.1%	?
CC(C)CS(=O)(=O)c1oc(-c2ccc(F)cc2)nc1S(=O)(=O)c1ccccc1	-5.6%	7.2%
COc1ccc(N2CCN(S(=O)(=O)c3cccc(C(F)(F)F)c3)CC2)cc1	2.3%	-1.7%
CCN(CC)C(=O)C(C)N(C#N)c1nc(SC)nc(N(C)C)n1 (stereo not given)	0.0%	3.1%
Cc1nn(Cc2ccc(C(=O)n3cccn3)o2)c(C)c1Br	-7.5%	0.7%
COC1CCC(C(=O)c2ccc3nc4c(cc3c2)CCCO4)CC1 (stereo not given)	-7.4%	0.6%
Nc1nc(-c2ccco2)nc(N2CCCCC2)n1	-1.3%	-17.4%
Cc1cc(C(=O)COC(=O)C2=COCCO2)c(C)n1-c1ccc2c(c1)OCO2	-3.2%	-14.4%
COC(=O)c1c(NC(=O)COC(=O)[C@@H](NS(=O)(=O)c2ccc(C)cc2)C(C)C)sc2c1CCC2	-5.9%	15.8µM*
Cc1ccccc1Oc1ncnc2oc(-c3ccccc3)cc12	-7.7%	-5.1%
COc1ccc(C)cc1NC(=O)CSc1nnc(-c2ccc(C)cc2)o1	-3.6%	-3.6%
C(=C\c1ccccc1)/C=N/Nc1nc2ccccc2s1	-9.0%	?
SMILES	Cruzain Triton	Cruzain inh noDet
COc1cccc(NC(=O)C2CCN(c3nc4ccccc4nc3C(F)(F)F)CC2)c1	-5.6%	-11.4%
Cc1[nH]c2ccccc2c1/C=N/Nc1ccc(F)cc1F	-0.7%	?
O=c1c2c3c(sc2n(CCN2CCCC2)c(=O)n1Cc1ccco1)CCCCC3	5.2%	?
Oc1c(C(c2ccc(Cl)cc2Cl)N2CCCC2)sc2nc(-c3ccco3)nn12 (stereo not given)	-1.8%	-16.2%
CC(C)c1noc(-c2ccccc2OCC(=O)Nc2ccc([N+](=O)[O-])cc2)n1	-4.6%	11.3%
Cc1nn(CCCC(=O)NCCc2ccc(Cl)cc2)c(=O)c2c1sc1ccccc12	-12.4%	-12.9%
COc1ccc(-c2ccc(CCC(=O)O)n2-c2ccc(Cl)cc2C)cc1	-16.1%	-9.0%
CCn1cc(C(=O)N2CCN(c3cccc(C)c3)C(C)C2)c(=O)c2cc(S(=O)(=O)N3CCOCC3)ccc21 (stereo not given)	-8.8%	26.4%
CCc1ccccc1NC(=O)Cc1ccc(-n2c(C)nc3cccnc32)cc1	-21.0%	-2.4%
CCc1ccc2nc(N3C(=O)C(O)=C(C(=O)c4ccco4)C3c3cccs3)sc2c1 (stereo not given)	25.1µM*	?
Clc1ccccc1-c1nnc(SCc2nc(-c3ccccc3)no2)n1-c1ccccc1	-5.6%	-18.6%
COc1ccc(/C=C2/N=C(SCC(=O)Nc3cc(C)on3)N(c3ccccc3)C2=O)cc1	3.2%	22.5%
COc1ccc(/C=C/C(=O)NCc2cn(C)nc2C)cc1COc1ccc(Cl)cc1Br	14.1µM*	-2.8%
Cc1ccc(CCNC(=O)c2nn(C)c3c2CSc2ccccc2-3)cc1	-4.1%	-9.1%
COc1ccc(-c2nn(-c3ccccc3)cc2/C=N/NC(N)=S)cc1OC	1.58µM*	0.631µM*
O=C(NC1CC(=O)N(c2ccc(F)cc2)C1)C1CC1 (stereo not given)	1.9%	15.1%
CCOc1cc(NC(=S)Nc2ccccc2)c(OCC)cc1NC(=O)c1ccc(OC)cc1	-2.8%	15.8µM*
Cc1cccc(C2=NN(c3ccccc3)[C@H](CO)[C@H]2c2ccccc2)c1	-1.0%	?
O=c1c2sc3ccccc3c2n(Cc2cccc(Cl)c2)c(=O)n1Cc1ccc(F)cc1	-3.6%	6.31µM*
CN(Cc1ccccc1)c1ccc(-c2nc(-c3cccnc3)no2)cc1[N+](=O)[O-]	-13.8%	25.1µM*
O=c1c(-c2cccs2)nc2cnc(N3CCOCC3)nc2n1CCc1ccccc1	2.2%	-5.2%
N#Cc1c(-c2ccc(C(F)(F)F)cc2)cc(-c2ccccc2)[nH]c1=S	2.8%	-14.8%
O=C(NCCCc1ccccc1)c1ccccc1	5.2%	1.2%
CCOc1ccc(N(C)C(=O)C2CCN(S(=O)(=O)c3ccc4c(c3)CCCN4C(C)=O)CC2)cc1	-1.0%	?
CC(C)(C)c1ccc(-c2csc(NC(=O)CN3C(=O)NC4(CCCCC4)C3=O)n2)cc1	1.6%	7.94µM*
SMILES	Cruzain Triton	Cruzain inh noDet
O=C(Cc1csc(Nc2nc(=S)[nH]c3ccccc23)n1)NCc1cccc(Cl)c1	2.4%	3.98µM*
Cc1cc(-c2csc(N)n2)c(C)n1C	-29.6%	?
O=c1oc(-c2cccs2)nc2sc3c(c12)CCC3	0.9%	12.6µM*
CCN(CC)c1ccc(/C=N/N(c2ccccc2)c2ccccc2)c(O)c1	-4.4%	?
O=C(c1ccccc1Cl)N1c2ncnn2C2(CCCCC2)[C@@H]2CCCC[C@@H]21	0.4%	-0.3%
CCCc1cc(=O)[nH]c(SCC(=O)c2cc(C)n(CCOC)c2C)n1	0.6%	6.2%
O=C(CSc1ccccc1)Nc1ccc(-c2nc3ccccc3[nH]2)cc1	-16.0%	?
